Screens: PubChem BioAssay, National Center for Advancing Translational Sciences (NCATS)
IP6K1 inh – Primary qHTS assay for small molecule inhibitors of Inositol hexaphosphate kinase 1 (IP6K1); IP6K1 kinase, ADP-Glo luminescence, 2 h; hits give low values; activity change, % (series mostly up to about 58 µM); 140,000 tested, 0.81% active; in the data active = activity change below about -25%
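ADP-Glo luminescence measures ADP made by human IP6K1 during a 2 h RT reaction with ATP/IP6 (mix at 1.3 mM/130 uM); top library doses 57.5 and 19.1 uM final.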
Luciferase inh – Firefly luciferase inhibition profiling of diverse chemical library using quantitative high-throughput screening; Luciferin 4-monooxygenase (Photinus pyralis), P08659; purified P. pyralis luciferase, luminescence, biochemical; Potency, µM (top dose mostly 115 µM), hits mostly inhibitors; 76,000 tested, 2.5% active; AID 1347043, 2019; note: nearly all actives have a fitted effect of over 65% in size
Target sequence (P08659 whole entry, looked up): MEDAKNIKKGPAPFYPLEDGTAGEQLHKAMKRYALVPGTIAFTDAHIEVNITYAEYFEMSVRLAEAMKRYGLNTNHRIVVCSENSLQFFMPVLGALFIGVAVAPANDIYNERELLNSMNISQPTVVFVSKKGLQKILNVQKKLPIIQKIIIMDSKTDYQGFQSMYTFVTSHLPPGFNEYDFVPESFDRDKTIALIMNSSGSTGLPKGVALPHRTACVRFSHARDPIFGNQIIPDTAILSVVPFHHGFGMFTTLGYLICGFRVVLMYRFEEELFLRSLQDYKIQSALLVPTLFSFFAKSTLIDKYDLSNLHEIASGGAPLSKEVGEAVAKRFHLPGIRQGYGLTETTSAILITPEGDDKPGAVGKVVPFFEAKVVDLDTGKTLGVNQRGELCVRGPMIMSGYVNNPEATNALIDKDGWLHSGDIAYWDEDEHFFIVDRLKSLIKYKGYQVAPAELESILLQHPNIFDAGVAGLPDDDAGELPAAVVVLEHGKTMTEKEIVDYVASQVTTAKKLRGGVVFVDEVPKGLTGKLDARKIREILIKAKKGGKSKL
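Cell-free enzyme assay, 10nM P. pyralis luciferase, luciferin and ATP each at 10uM. Inhibition profiled over a 6-point titration, read as luminescence.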
SNCA expr inhib – Primary qHTS assay for inhibitors of alpha-synuclein gene (SNCA) expression; HEK-293 SNCA-luciferase knock-in, luminescence, 24 h; Potency, µM (titrated, usually from 57.2 µM), actives largely listed as inhibitors; 140,000 tested, 0.17% active; note: nearly all actives have a fitted effect of over 45% in size
NIH3T3 tox – Cytotoxic Profiling in NIH 3T3 Cell Line of Diverse Libraries Using Quantitative High-Throughput Screening; 94,000 tested, 4.3% active; NIH 3T3 viability, CellTiter-Glo ATP luminescence, 48-72 h; Potency, µM (highest dose often 96.7 µM), hits mostly inhibitors; note: nearly all actives have a fitted effect of over 55% in size
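Cytotoxicity is measured as loss of cellular ATP: NIH 3T3 cells (400/well) are exposed to compound for 48 or 72 hr at 37 °C, then CellTiter-Glo luminescence is imaged after 10 min at room temperature.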
HEK cytotox – Cytotoxic Profiling in HEK 293 Cell Line of Diverse Libraries Using Quantitative High-Throughput Screening; HEK 293 viability, ATP luminescence (CellTiter-Glo), 48-72 h; Potency, µM (top dose mostly 115 µM), usual class: inhibitors; AID 1345083, 2018; 94,000 tested, 6.6% active; note: nearly all actives have a fitted effect of over 60% in size
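Read-out: CellTiter-Glo ATP luminescence. Cells: HEK 293, 250 cells/well. Exposure: 48 or 72 hr, 37 degree Celsius.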
SNCA viab count – GF-AFC viability counterscreen for inhibitors of alpha-synuclein gene (SNCA) expression; HEK-293-SNCA-luc viability, GF-AFC fluorescence, 24 h; Potency, µM (titrated, usually from 57.1 µM), hits mostly cytotoxic; 150,000 tested, 0.12% active; AID 1671193, 2021; note: nearly all actives have a fitted effect of over 30% in size
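HEK-293-SNCA-luc cells (1500/well) plated 24 h, then exposed 24 h to a dilution series; GF-AFC added 30 min at 37C, fluorescence 405/540 nm; normalised to medium-only and DMSO wells, Hill fit.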
Each line names hits and unclear results; the compound was inactive in the other large screens. The list is not random: actives were taken first. Their share in the collection is about 7.3%. Unless noted, calls come from the whole dose curve; as a rule, active = well fitted curve in the direction sought with a large enough effect; inconclusive = small, poorly fitted or top-dose-only effect, or another doubt; inactive = no such curve, though single readings can be large; an effect the other way counts as inactive or inconclusive.

COc1ccc(CC(=O)NC2CCCc3c2[nH]c2c(Cl)cccc32)cc1 (configuration not stated)	SNCA expr inhib inconclusive, NIH3T3 tox 25µM, HEK cytotox inconclusive
CCC(=O)N1CCN(c2nc3c(s2)CC(C(=O)Nc2ccc(F)cc2F)CC3)CC1 (configuration not stated)	NIH3T3 tox inconclusive, HEK cytotox 10µM, SNCA viab count inconclusive
Cc1nn2c(c1-c1cccnc1N1CCOCC1)N(CCc1ccccc1)CCC2	SNCA expr inhib inconclusive, NIH3T3 tox inconclusive, HEK cytotox 25µM, SNCA viab count inconclusive
CC#CCn1cc2c3c(cccc31)[C@H](CC(C)C)N[C@H](C(=O)NCCC)C2	SNCA expr inhib inconclusive, NIH3T3 tox 40µM, HEK cytotox 56µM
O=C(c1cccc(Br)c1)N1CCN(c2cc(-c3ccc(Cl)cc3)[nH]n2)CC1	NIH3T3 tox 32µM, HEK cytotox 40µM
COc1ccc(CCN(Cc2ccccc2F)CC2(O)CCCNC2)cc1 (configuration not stated)	NIH3T3 tox 25µM, HEK cytotox 25µM
O=S(=O)(Nc1cccc(-c2ccc(N3CCCC3)nn2)c1)c1ccc(F)cc1F	none (no result: Luciferase inh, NIH3T3 tox, HEK cytotox)
Cc1ccc(CN2Cc3[nH]cnc3C[C@H]2c2nc(-c3ccc4ccccc4c3)no2)cc1	Luciferase inh 63µM, NIH3T3 tox 45µM, HEK cytotox 63µM
COCCN(Cc1ccsc1)Cc1cn[nH]c1-c1ccc(F)cc1	HEK cytotox 89µM
Cc1ccc([S+](=O)([O-])N2CCN(c3nccc(Nc4ccccc4Cl)n3)CC2)cc1	NIH3T3 tox inconclusive, HEK cytotox inconclusive (no result: Luciferase inh)
O=C1CCN(C(=O)C2CCN(C(=O)CCc3ccccc3)CC2)CCCCCCN1	none
O=C1CC2(CCN(C(=O)c3ccccc3)CC2)Oc2ccccc21	NIH3T3 tox inconclusive, HEK cytotox inconclusive
COc1ccc(CNC(=O)N2CCCC(Cc3noc(-c4ccncc4)n3)C2)cc1 (configuration not stated)	HEK cytotox inconclusive
O=C(NC1CCCc2c1[nH]c1c(Cl)cccc21)c1n[nH]c2c1CCC2 (configuration not stated)	NIH3T3 tox 28µM, HEK cytotox inconclusive
Cc1ccc2oc(-c3ccc(C)c(NC(=O)/C=C/c4ccco4)c3)nc2c1	none (no result: Luciferase inh, NIH3T3 tox, HEK cytotox)
COc1ccc(-c2cccc(C(=O)NCCc3ccc(F)cc3)c2)nn1	NIH3T3 tox inconclusive, HEK cytotox inconclusive (no result: Luciferase inh, SNCA expr inhib, SNCA viab count)
COCCNC(=O)c1ccc2nnc(-c3cccc(OC(F)(F)F)c3)n2c1	none (no result: Luciferase inh)
COCCNC(=O)c1cc(-c2ccc(OC)cc2)nc2c1c(C)nn2-c1ccccc1	NIH3T3 tox inconclusive, HEK cytotox inconclusive (no result: Luciferase inh)
CN(C)C[C@@H]1CN(C)C[C@H]1NS(=O)(=O)c1ccccc1C(F)(F)F	none
O=C(NCc1ccccc1)c1ccccc1OC1CN(Cc2ccncc2)C1	NIH3T3 tox inconclusive, HEK cytotox 39.8µM
Cc1nn(-c2ccccc2)c2c1C(C(C)C)N(C1CCCN(C(=O)c3ccc(Cl)nc3)C1)C2=O (configuration not stated)	NIH3T3 tox inconclusive, HEK cytotox 40µM (no result: Luciferase inh, SNCA expr inhib, SNCA viab count)
COc1cccc(C(=O)N(C)Cc2cccc(C(F)(F)F)c2)c1	NIH3T3 tox inconclusive, HEK cytotox 89µM
Cc1nn(-c2ccccc2)c2c1C(C(C)C)N(C1CCN(C(=O)N3CCOCC3)C1)C2=O (configuration not stated)	NIH3T3 tox inconclusive, HEK cytotox 79µM (no result: Luciferase inh, SNCA expr inhib, SNCA viab count)
Cc1noc2c(-c3ccc(CO)cc3)cc(-c3cccs3)nc12	NIH3T3 tox 22.4µM, HEK cytotox 39.8µM
CC1=C[C@@H](CNC(=O)c2cnccn2)[C@H](C(C)C)C[C@H]1Cc1nc2ccc(F)cc2[nH]1	NIH3T3 tox 112µM, HEK cytotox 71µM, SNCA viab count inconclusive
COc1cccc(N2C(=O)NC(=NC3CCCCC3)C23CCCN(Cc2ccc(F)cc2)C3)c1 (configuration not stated)	SNCA expr inhib inconclusive, NIH3T3 tox 40µM, HEK cytotox inconclusive (no result: Luciferase inh)
COc1cc(CN2CC[C@@H]3CN(S(C)(=O)=O)[C@@H]3C2)ccc1F	none
CN1CCC(NC[C@H]2Cn3c(-c4ccc5c(c4)OCCO5)cnc3CO2)CC1	NIH3T3 tox inconclusive, HEK cytotox inconclusive
O=C1c2cnc(-c3ccc(F)cc3)nc2OCCN1Cc1ccc(F)cc1F	NIH3T3 tox inconclusive, HEK cytotox inconclusive
Cc1noc2c(N3CCNC(=O)C3)cc(-c3cccs3)nc12	NIH3T3 tox 31.6µM, HEK cytotox inconclusive
O=C(NCc1ccc(Cl)cc1)c1c[nH]c2cccnc12	NIH3T3 tox 16µM, HEK cytotox 35µM, SNCA viab count inconclusive (no result: Luciferase inh)
O=C(NCc1ccccc1)c1ccccc1OC1CN(Cc2cccnc2F)C1	NIH3T3 tox inconclusive, HEK cytotox inconclusive (no result: Luciferase inh)
CN(C)c1ccc2ncc(Nc3ccccc3Cl)n2n1	NIH3T3 tox 32µM, HEK cytotox inconclusive
O=C(CCc1ccccc1)N1CC(Oc2ccc(-c3noc(C4CC4)n3)cc2)C1	NIH3T3 tox inconclusive, HEK cytotox 28µM
O=C(CN1CCOc2c(O)cc(-c3csc4ccccc34)cc2C1)N1CCOCC1	SNCA expr inhib inconclusive, NIH3T3 tox inconclusive, HEK cytotox inconclusive, SNCA viab count inconclusive
O=c1[nH]c(N2CCOCC2)nc2c1CCN(S(=O)(=O)c1ccc3c(c1)CCC3)CC2	NIH3T3 tox inconclusive, HEK cytotox inconclusive
COc1ccccc1-c1ccc(CN2CCC(N[S+](=O)([O-])c3cccc(C(F)(F)F)c3)C2)cc1 (configuration not stated)	NIH3T3 tox 12.6µM, HEK cytotox 20µM (no result: Luciferase inh, SNCA expr inhib, SNCA viab count)
COc1cccc(OC)c1C(=O)Nc1ccc2c(c1)CN(Cc1ccccc1F)C(=O)C(C)O2 (configuration not stated)	HEK cytotox inconclusive
CCn1ccnc1CN(C)Cc1cn(C)nc1-c1ccc(Oc2ccccc2)cc1	NIH3T3 tox inconclusive, HEK cytotox 40µM
O=C(c1ccc2nnc(-c3ccoc3)n2c1)N1CCOCC1	none (no result: Luciferase inh)
O=C(NCc1ccccc1)c1ccccc1OC1CN(Cc2cccnc2Cl)C1	NIH3T3 tox inconclusive, HEK cytotox 44.7µM (no result: Luciferase inh)
CC(C)(C)C(=O)NC1CCN(Cc2cccc(-c3ccc(F)c(F)c3)c2)CC1	none (no result: Luciferase inh)
c1ccc(Nc2cnc3ccc(N4CCOCC4)nn23)cc1	NIH3T3 tox inconclusive, HEK cytotox 112µM
CCCN(C)C(=O)c1csc(N2CCN(c3cccc(Cl)c3)CC2)n1	NIH3T3 tox inconclusive, HEK cytotox 32µM
CCn1cc(-c2ccc(F)cc2)cc1C(=O)N1CCCCCC1	NIH3T3 tox inconclusive, HEK cytotox inconclusive
